C diff HTS = C. difficile growth inhibitors, primary screen, HTS; Clostridium difficile clinical isolate growth, OD600, 24 h; hits give low values; growth activity, negative = inhibition, % at 16 µg/mL (by protocol); actives 0.25% (n = 86,000);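 active = mean growth activity at or below -80% and every replicate also at or below -80%; inconclusive = mean at or below -80% but some replicate above -80%; inactive = mean growth activity above -80%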;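 note: 0% = DMSO wells and -100% = levofloxacin 16 µg/mL wells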
T cruzi growth-1 = T. cruzi intracellular proliferation inhibitors, primary screen, cell-based, beta-gal Tulahuen parasites, NIH3T3 host, luminescence | T. cruzi beta-gal in NIH3T3, GalScreen luminescence, 90 h | inhibition, % at 8.34 µM | actives 5.9% (n = 77,000) | AID 624255, 2012;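 active = mean inhibition above about 93%, with at least 55% of replicates each passing it, limit read from the data, passing the limit was not always enough; inconclusive = only one of those two conditions holds; inactive = neither condition holds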
Pf Dd2 growth = P. falciparum Dd2 growth inhibitors, primary screen, SYBR Green fluorescence, single dose replicates; 72 h; hits give low values; activity change, % at 10 µM; actives 2.3% (n = 94,000); in the data active = activity change below about -80%; inconclusive = no clear call, values can overlap the other calls
T cruzi growth-2 = T. cruzi intracellular proliferation inhibitors, confirmation, cell-based, NIH3T3 host, beta-gal parasite, luminescence, cherry-pick; shares compounds with T cruzi growth-1; T. cruzi beta-gal in NIH3T3, GalScreen luminescence, 90 h; inhibition, % at 8.35 µM; AID 651739, 2012; actives 72% (n = 5,600);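 active = mean replicate inhibition above about 95% and at least 55% of replicates individually reaching it, limit read from the data; inconclusive = only one of the two criteria is met; inactive = neither criterion is met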
T cruzi growth-3 = inhibitors of intracellular T. cruzi replication, confirmation, NIH3T3 host cells, beta-gal parasites, cherry-pick, set 2. actives 21% (n = 5,600). AID 651740, 2012. T. cruzi beta-gal in NIH3T3, GalScreen luminescence, 90 h. inhibition, % at 2.09 µM. shares compounds with T cruzi growth-1;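 active = mean inhibition above about 95%, with at least 55% of replicates also reaching it, limit read from the data; inconclusive = meets just one of the two conditions; inactive = meets neither condition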;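 note: plate controls were neutral control median for no effect and positive control median for full effect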
NIH3T3 tox = cytotoxicity in mouse NIH/3T3 fibroblasts, confirmation, cytotoxicity control for T. cruzi proliferation inhibitor project, cell-based, cherry-pick, single point. shares compounds with T cruzi growth-1. NIH/3T3 viability, CellTiter-Glo ATP luminescence, 90 h. actives 14% (n = 5,600). cytotoxicity (signal decrease), % at 8.35 µM. AID 651742, 2012;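 active = mean signal decrease across replicates above about 35% based on untreated-well scatter, with enough replicates individually passing, limit read from the data; inconclusive = no rule stated though some were filed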;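 note: 0% = median of neutral control wells and 100% = median of positive control wells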
NIH3T3 tox 2 = NIH/3T3 fibroblast cytotoxicity, confirmation, cytotoxicity control, cell-based, cherry-pick, single point, set 2. actives 56% (n = 5,600). AID 651744, 2012. shares compounds with T cruzi growth-1. inhibition, % at 24.9 µM. NIH/3T3 viability, CellTiter-Glo ATP luminescence, 90 h;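 active = mean loss of cell viability signal at or above a set limit, and enough replicates individually reaching it; inconclusive = meets only the mean limit or only the replicate share; inactive = meets neither condition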;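 note: 0% = median of neutral control wells and 100% = median of positive control wells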
Numbers without * were called inactive; ? = inconclusive; . = not tested or not shown. Most compounds without a hit are left out; they make up all but 6.7% or so of the library.

SMILES	C diff HTS	T cruzi growth-1	Pf Dd2 growth	T cruzi growth-2	T cruzi growth-3	NIH3T3 tox	NIH3T3 tox 2
Cc1noc(C)c1NC(=O)N[C@H]1CC[C@@H](CC(=O)N2CCN(C)CC2)O[C@@H]1CO	-6.7	-7.0	-29.0	.	.	.	.
C[C@@H]1CCCCO[C@@H](CN(C)C(=O)Nc2ccccc2)[C@@H](C)CN([C@H](C)CO)C(=O)c2cc(NC(=O)Cc3ccccc3)ccc2O1	.	6.2	-18.8	.	.	.	.
C/C=C/c1ccc2c(c1)O[C@H](CN(C)C(=O)Nc1ccc(F)cc1)[C@@H](C)CN([C@H](C)CO)S2(=O)=O	9.9	38.6	-3.4	.	.	.	.
C[C@H]1CN([C@@H](C)CO)C(=O)Cc2cc(NC(=O)Cc3ccccc3)ccc2O[C@@H]1CN(C)Cc1ccc(-c2ccccc2)cc1	38.8	107.0*	-25.7	113.0*	74.7	8.0	73.1*
O=C(N[C@@H]1C=C[C@H](CC(=O)N2CCN(c3ccccc3)CC2)O[C@H]1CO)c1ccncc1	.	-44.5	-4.8	.	.	.	.
CCC(=O)N1CC[C@@H]2[C@H]1c1cc(-c3ccccc3F)ccc1N(C)[C@H]2CO	-2.6	91.5	28.3	.	.	.	.
O=S(=O)(Cc1ccccc1)N1CCCCN2[C@@H](CO)[C@@H](c3ccc(-c4ccccc4)cc3)[C@@H]2C1	23.1	99.1*	-64.6	102.5*	76.0	30.5	106.7*
Cc1ccccc1S(=O)(=O)NCC[C@H]1CC[C@H](NC(=O)Nc2cccc(Cl)c2)[C@@H](CO)O1	.	8.3	0.1	.	.	.	.
C[C@@H]1CCCCO[C@H](CN(C)C(=O)Nc2ccccc2)[C@H](C)CN([C@@H](C)CO)C(=O)c2cc(NC(=O)Cc3ccccc3)ccc2O1	.	39.5	-59.0	.	.	.	.
O=C(c1ccc(F)cc1)N1CCCCN2[C@@H](CO)[C@@H](c3ccc(-c4ccc(F)cc4)cc3)[C@@H]2C1	15.5	51.0	-14.7	.	.	.	.
C[C@H]1CN([C@@H](C)CO)S(=O)(=O)c2ccc(-c3ccccc3)cc2O[C@@H]1CN(C)Cc1ccccc1	37.9	80.2	-58.4	.	.	.	.
CN1c2ccc(-c3cccc(F)c3)cc2[C@H]2[C@H](CCN2C(=O)C2CC2)[C@H]1CO	12.4	65.8	0.2	.	.	.	.
O=C(Nc1cc(F)ccc1F)N1CCCCN2[C@H](CO)[C@H](c3ccc(-c4cncnc4)cc3)[C@@H]2C1	-4.1	115.0*	21.4	54.0	30.8	23.3	18.9
C[C@@H]1CCCCO[C@H](CN(C)C(=O)Nc2ccc3c(c2)OCO3)[C@H](C)CN([C@H](C)CO)C(=O)c2cc(NC(=O)Nc3ccccc3)ccc2O1	13.0	107.9*	-46.8	110.5*	14.9	-29.4	-23.2
C[C@H](CO)N1C[C@H](C)[C@H](CN(C)S(=O)(=O)c2cccs2)OCCCC[C@H](C)Oc2ccc(NC(=O)c3ccncc3)cc2C1=O	.	.	-47.3	.	.	.	.
O=C(c1ccc(F)cc1)N1CCCCN2[C@H](CO)[C@@H](c3ccc(-c4ccccc4)cc3)[C@@H]2C1	40.3	87.8	-6.1	.	.	.	.
C[C@@H]1CCCCO[C@@H](CN(C)C(=O)Nc2cccc3ccccc23)[C@@H](C)CN([C@H](C)CO)C(=O)c2cc(NC(=O)c3ccccc3)ccc2O1	6.0	45.0	-53.4	.	.	.	.
C/C=C/c1ccc2c(c1)O[C@@H](CN(C)Cc1cccnc1)[C@H](C)CN([C@H](C)CO)S2(=O)=O	-4.9	107.5*	-37.9	91.9	63.7	51.8*	65.0*
COc1ccc(NC(=O)N(C)C[C@@H]2OCCCC[C@@H](C)Oc3ccc(NC(=O)Cc4ccccc4)cc3C(=O)N([C@@H](C)CO)C[C@@H]2C)cc1	-4.7	31.0	-57.7	.	.	.	.

Screening data as filed in PubChem.
